Screens: PubChem BioAssay, Broad Institute
T cruzi growth-1: blocks T. cruzi growth in NIH3T3 culture. inhibition, % at 8.34 µM. 77,000 tested, 5.9% active. T. cruzi beta-gal in NIH3T3, GalScreen luminescence, 90 h;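 active = mean inhibition above about 93%, with at least 55% of replicates each passing it, limit read from the data, passing the limit was not always enough; inconclusive = only one of those two conditions holds; inactive = neither condition holds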
C diff growth: C. difficile growth inhibition; Clostridium difficile clinical isolate growth, OD600, 24 h; hits give low values; growth activity, negative = inhibition, % at 16 µg/mL (by protocol); 86,000 tested, 0.25% active; AID 1259249;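 active = mean growth activity at or below -80% and every replicate also at or below -80%; inconclusive = mean at or below -80% but some replicate above -80%; inactive = mean growth activity above -80%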;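 note: 0% = DMSO wells and -100% = levofloxacin 16 µg/mL wells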
Pf Dd2 growth: inhibitors of Plasmodium falciparum Dd2 growth; P. falciparum Dd2 growth, SYBR Green, 72 h; hits give low values; activity change, % at 10 µM; 94,000 tested, 2.3% active; in the data active = activity change below about -80%; inconclusive = no clear call, values can overlap the other calls
T cruzi growth-2: Trypanosoma cruzi proliferation inhibition; shares compounds with T cruzi growth-1; T. cruzi beta-gal in NIH3T3, GalScreen luminescence, 90 h; inhibition, % at 8.35 µM; 5,600 tested, 72% active;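 active = mean replicate inhibition above about 95% and at least 55% of replicates individually reaching it, limit read from the data; inconclusive = only one of the two criteria is met; inactive = neither criterion is met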
T cruzi growth-3: inhibitors of T. cruzi proliferation; shares compounds with T cruzi growth-1; T. cruzi beta-gal in NIH3T3, GalScreen luminescence, 90 h; inhibition, % at 2.09 µM; 5,600 tested, 21% active;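 active = mean inhibition above about 95%, with at least 55% of replicates also reaching it, limit read from the data; inconclusive = meets just one of the two conditions; inactive = meets neither condition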;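 note: plate controls were neutral control median for no effect and positive control median for full effect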
NIH3T3 tox: cytotoxicity in mouse NIH/3T3 fibroblasts; shares compounds with T cruzi growth-1; NIH/3T3 viability, CellTiter-Glo ATP luminescence, 90 h; cytotoxicity (signal decrease), % at 8.35 µM; 5,600 tested, 14% active;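 active = mean signal decrease across replicates above about 35% based on untreated-well scatter, with enough replicates individually passing, limit read from the data; inconclusive = no rule stated though some were filed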;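 note: 0% = median of neutral control wells and 100% = median of positive control wells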
3T3 cytotox 2: NIH/3T3 (mouse) viability loss; AID 651744; inhibition, % at 24.9 µM; NIH/3T3 viability, CellTiter-Glo ATP luminescence, 90 h; shares compounds with T cruzi growth-1; 5,600 tested, 56% active;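 active = mean loss of cell viability signal at or above a set limit, and enough replicates individually reaching it; inconclusive = meets only the mean limit or only the replicate share; inactive = meets neither condition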;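 note: 0% = median of neutral control wells and 100% = median of positive control wells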
* hit, by the source's call; ? = inconclusive; . = not tested or not shown. This is a sample that favours compounds with a hit; in the whole collection about 6.7% have one here.

SMILES	T cruzi growth-1	C diff growth	Pf Dd2 growth	T cruzi growth-2	T cruzi growth-3	NIH3T3 tox	3T3 cytotox 2
CCC(=O)N1[C@@H]2Cn3c(ccc(-c4ccc(F)cc4)c3=O)[C@H]1[C@@H](C(=O)N(C)C)[C@@H]2CO	32.2	1.4	7.2	.	.	.	.
C[C@@H]1CCCCO[C@H](CN(C)C)[C@@H](C)CN([C@H](C)CO)C(=O)c2cc(NC(=O)Nc3ccccc3)ccc2O1	-0.2	3.4	7.6	.	.	.	.
C[C@@H]1CN([C@@H](C)CO)C(=O)c2cc(NS(=O)(=O)c3ccc(Cl)cc3)ccc2O[C@@H]1CN(C)S(=O)(=O)c1ccc(Cl)cc1	?	9.3	29.4	113.5*	42.0	27.6	64.6*
C[C@@H]1CN([C@@H](C)CO)C(=O)c2cc(NC(=O)Cc3ccccc3)ccc2O[C@H]1CN(C)Cc1ccc(C(F)(F)F)cc1	?	-5.4	-21.4	100.6*	65.0	16.9	59.9*
C[C@@H]1CN([C@H](C)CO)C(=O)Cc2cc(NC(=O)Nc3ccc4c(c3)OCO4)ccc2O[C@H]1CN(C)Cc1ccncc1	.	-2.8	2.8	.	.	.	.
O=C(C[C@@H]1CC[C@@H]2[C@H](COC[C@@H](O)CN2Cc2ccc3c(c2)OCO3)O1)N1CCOCC1	-12.2	.	1.1	.	.	.	.
N#C[C@H]1[C@@H](c2ccc(-c3ccc(F)cc3)cc2)[C@@H](CO)N1C(=O)Cc1ccccc1	73.6	6.3	-6.5	.	.	.	.
CC(C)NC(=O)N(C)C[C@H]1Oc2cc(C#Cc3ccccn3)ccc2S(=O)(=O)N([C@H](C)CO)C[C@H]1C	110.5*	-4.4	-24.0	99.2*	46.4	4.0	39.6*
Cc1ccccc1S(=O)(=O)N1CC[C@H]2[C@@H](CO)N(C)c3ccc(Br)cc3[C@H]21	68.6	-6.3	-58.1	.	.	.	.
CN(C)CC#Cc1ccc([C@H]2[C@@H](CO)N3CCCCN(C(=O)Nc4ccc(F)cc4)C[C@@H]23)cc1	18.8	-0.9	6.9	.	.	.	.
OC[C@H]1[C@@H](c2ccccc2)[C@H](CNCC2CCC2)N1CC1CC1	31.1	8.8	-26.9	.	.	.	.
C[C@@H]1CN([C@@H](C)CO)C(=O)c2cc(NC(=O)Cc3ccccc3)ccc2O[C@@H]1CN(C)Cc1ccc(Cl)c(Cl)c1	104.5*	14.0	1.2	97.8*	15.8	27.9	95.8*
CO[C@@H]1CN(C)C(=O)c2ccc(NC(=O)NC(C)C)cc2OC[C@@H](C)N(C)C[C@@H]1C	5.9	.	7.1	.	.	.	.
COc1cccc(-c2ccc3c(c2)O[C@H](CN(C)C(=O)C2CC2)[C@H](C)CN([C@@H](C)CO)S3(=O)=O)c1	101.5*	.	9.9	82.4	42.7	18.0	68.5*
Cc1ccccc1S(=O)(=O)N1CCCCN2[C@@H](CO)[C@@H](c3ccc(-c4ccccc4)cc3)[C@@H]2C1	55.3	0.6	-75.3	.	.	.	.
O=C(C[C@H]1CC[C@@H]2[C@H](COC[C@H](O)CN2S(=O)(=O)c2ccccc2F)O1)NCc1ccccc1F	7.9	4.8	1.5	.	.	.	.
CO[C@H]1CC[C@@H]2CCN(C)C(=O)[C@@H](C)[C@@H](OC)CN(C)C(=O)c3cccc(C#N)c3OC[C@@H]1O2	-27.9	.	14.8	.	.	.	.
C/C=C/c1ccc([C@@H]2[C@H](CO)N3CCCCN(S(=O)(=O)c4cccc(C)c4)C[C@@H]23)cc1	75.9	-1.0	-73.9	.	.	.	.
COc1ccc(S(=O)(=O)N(C)C[C@@H]2OCCCC[C@@H](C)Oc3ccc(NS(=O)(=O)c4ccc(F)cc4)cc3C(=O)N([C@H](C)CO)C[C@H]2C)cc1	101.3*	16.2	-47.6	111.3*	67.2	22.2	-5.6
CO[C@H](CN(C)C(=O)Nc1ccc(Cl)cc1)[C@@H](C)CN(Cc1ccccc1Cl)[C@@H](C)CO	?	.	-28.6	108.9*	66.8	16.1	39.7*
CCCC(=O)Nc1ccc2c(c1)C(=O)N(C)C[C@H](OC)[C@@H](C)CN(S(=O)(=O)c1cn(C)cn1)[C@H](C)CO2	44.0	.	14.5	.	.	.	.
COc1cccc(-c2cnc3c(c2)C(=O)N([C@H](C)CO)C[C@@H](C)[C@H](CN(C)Cc2ccc(C(=O)O)cc2)O3)c1	.	2.0	28.1	.	.	.	.
CC(C)NC(=O)N(C)C[C@@H]1Oc2c(NC(=O)C3CC3)cccc2C(=O)N([C@@H](C)CO)C[C@H]1C	27.1	3.1	-1.2	.	.	.	.
Cc1noc(C)c1NC(=O)N(C)C[C@@H]1OCCCC[C@H](C)Oc2ccc(NC(=O)Cc3ccccc3)cc2C(=O)N([C@H](C)CO)C[C@H]1C	19.0	0.4	55.1	.	.	.	.
COc1ccc(CN(C)C[C@@H]2OCc3cn(nn3)CCCC(=O)N([C@H](C)CO)C[C@H]2C)cc1	-30.7	2.8	-81.0*	.	.	.	.
SMILES	T cruzi growth-1	C diff growth	Pf Dd2 growth	T cruzi growth-2	T cruzi growth-3	NIH3T3 tox	3T3 cytotox 2
COc1ccc(CN(C)C[C@H]2Oc3ccc(NS(=O)(=O)c4ccc(Cl)cc4)cc3CC(=O)N([C@@H](C)CO)C[C@@H]2C)cc1	106.6*	-29.1	-50.6	96.6*	79.2	4.6	85.7*
COc1ccc(S(=O)(=O)Nc2ccc3c(c2)C(=O)N([C@@H](C)CO)C[C@H](C)[C@H](CN(C)C)O3)cc1	-23.4	2.0	2.4	.	.	.	.
CCCNC(=O)N1CC2(CCN(C(=O)c3cnccn3)CC2)c2c([nH]c3cc(OC)ccc23)[C@@H]1CO	.	0.4	6.5	.	.	.	.
CCCC(=O)Nc1ccc2c(c1)C(=O)N(C)[C@H]1CC[C@@H](CC(=O)NC3CCCC3)O[C@H]1CO2	13.2	1.7	9.4	.	.	.	.
CCC(=O)N[C@H]1C=C[C@@H](CC(=O)OC)O[C@@H]1CO	63.3	.	-1.4	.	.	.	.
Cc1cccc(-c2ccc([C@@H]3[C@H](CO)N4CCCCN(S(=O)(=O)c5cccs5)C[C@@H]34)cc2)c1	103.3*	40.0	-28.2	105.8*	64.4	47.3*	102.3*
COc1ccc(S(=O)(=O)Nc2ccc3c(c2)C(=O)N([C@@H](C)CO)C[C@H](C)[C@H](CN(C)S(=O)(=O)c2ccc(Cl)cc2)OCCCC[C@H](C)O3)cc1	?	-2.8	-73.2	107.8*	91.2	21.5	21.0
Cc1noc(C)c1S(=O)(=O)Nc1ccc2c(c1)C(=O)N([C@H](C)CO)C[C@@H](C)[C@H](CN(C)S(=O)(=O)c1ccc(F)cc1)OCCCC[C@@H](C)O2	.	-13.4	-68.7	.	.	.	.
C[C@H]1CN([C@@H](C)CO)C(=O)c2cccc(NC(=O)c3ccncc3)c2O[C@H]1CN(C)Cc1ccccc1	59.6	-2.4	10.6	.	.	.	.
C[C@@H]1CN([C@@H](C)CO)C(=O)c2cccc(NS(=O)(=O)c3ccccc3)c2O[C@@H]1CN(C)Cc1ccc(Oc2ccccc2)cc1	39.1	44.1	-62.9	.	.	.	.
COc1ccccc1NC(=O)N1CCCCN2[C@H](C1)[C@H](c1ccc(-c3cccc(F)c3)cc1)[C@@H]2CO	89.8	27.8	-4.0	.	.	.	.
